# Compounds with a hit are over-represented: about 4.5% of the library has one in this group of screens.
# DAX1 inh-1: inhibitors of human orphan nuclear receptor DAX1 (NR0B1); 340,000 tested, 0.99% active; P51843; AID 504766; inhibition, % at 6.75 µM; HEK293 Gal4-DAX1 luciferase reporter, luminescence;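 active = inhibition above the mean over all tested compounds plus 3 SD, cut at about 4.2% in these data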;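 note: 0% = DAX1-transfected cells with DMSO and 100% = empty-vector control cells with DMSO; inhibition shows as a rise in luminescence from relieved DAX1 repression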
# Target sequence (P51843 207-470 limits assumed): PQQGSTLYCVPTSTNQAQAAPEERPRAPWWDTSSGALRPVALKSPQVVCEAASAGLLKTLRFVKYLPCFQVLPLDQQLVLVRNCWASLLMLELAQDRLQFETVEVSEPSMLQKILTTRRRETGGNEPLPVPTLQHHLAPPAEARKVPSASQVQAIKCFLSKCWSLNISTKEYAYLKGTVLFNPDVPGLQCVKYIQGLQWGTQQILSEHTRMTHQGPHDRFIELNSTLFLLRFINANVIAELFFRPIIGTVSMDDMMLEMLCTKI
# hgDAF12 agonist: activates the H. glycines DAF-12 receptor ligand-binding domain; HEK293 GAL4-hgDAF12 UAS-luciferase reporter, agonist luminescence; normalized to butyrate control; activation, % at 6.8 µM; 370,000 tested, 1.8% active;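 active = activation above a cutoff set at the mean of all screened compounds plus 3 SD, cut at about 10% in these data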;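 note: 0% = DMSO wells and 100% = sodium butyrate wells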
# DAX1 inh-2: inhibitors of DAX1 repression of SF-1 activated StAR promoter | 370,000 tested, 1.1% active | inhibition, % at 6.8 µM | HEK293T StAR-luciferase reporter, SF-1/DAX-1 repression relief | AID 652010;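 active = inhibition above the mean over all tested compounds plus 3 SD, cut at about 3.6% in these data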;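 note: 0% = DAX-1 cells with DMSO and 100% = cells lacking DAX-1 with DMSO; higher inhibition means more luminescence from relief of DAX-1 repression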
# hcDAF-12 act: activators of H. contortus DAF-12 nuclear receptor. HEK293 hcDAF-12 lit1-tk-luc reporter, luminescence; 0% DMSO, 100% Δ7-dafachronic acid. activation, % at 6.8 µM. 370,000 tested, 1.4% active;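 active = activation above the mean of all tested compounds plus 3 SD, cut at about 5.5% in these data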;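 note: 100% = response to 3 µM Δ7-dafachronic acid high control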
# ssDAF12 agonist: S. stercoralis DAF-12 activation, primary screen. HEK293 ssDAF-12/GRIP1 lit1-tk-luc reporter, luminescence; % of 3 µM dafachronic acid response. activation, % at 6.8 µM. 370,000 tested, 1% active. AID 652126;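 active = activation above the mean over all tested compounds plus 3 SD, cut at about 0.9% in these data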;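 note: 0% = DMSO-only wells and 100% = 3 µM delta7-dafachronic acid wells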
# GAA850 FXN act: frataxin GAA850 promoter activation. activation, % at 6 µM. 360,000 tested, 0.56% active. HEK293 lucGAA850 FXN promoter luciferase reporter, 24 h; percent of 10 µM SAHA response. AID 540364;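 active = activation above the average of all compounds screened plus 3 SD, cutoff fixed separately per campaign, cut at about 7.5% in these data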;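 note: 0% = DMSO wells and 100% = 10 µM SAHA wells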
# DAX1 inh confirm: confirmation of human DAX1 (NR0B1) inhibitors. shares compounds with DAX1 inh-2. HEK293T StAR-promoter luciferase reporter, SF-1/DAX-1 repression. inhibition, % at 6.8 µM. 2,400 tested, 87% active;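 active = inhibition above the average of every tested compound plus 3 SD, cut at about 3.8% in these data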;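 note: 0% = DAX-1 cells with DMSO and 100% = no DAX-1 control cells with DMSO; active compounds raise luminescence by relieving repression of the StAR reporter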
# Target sequence (P51843 whole entry, looked up): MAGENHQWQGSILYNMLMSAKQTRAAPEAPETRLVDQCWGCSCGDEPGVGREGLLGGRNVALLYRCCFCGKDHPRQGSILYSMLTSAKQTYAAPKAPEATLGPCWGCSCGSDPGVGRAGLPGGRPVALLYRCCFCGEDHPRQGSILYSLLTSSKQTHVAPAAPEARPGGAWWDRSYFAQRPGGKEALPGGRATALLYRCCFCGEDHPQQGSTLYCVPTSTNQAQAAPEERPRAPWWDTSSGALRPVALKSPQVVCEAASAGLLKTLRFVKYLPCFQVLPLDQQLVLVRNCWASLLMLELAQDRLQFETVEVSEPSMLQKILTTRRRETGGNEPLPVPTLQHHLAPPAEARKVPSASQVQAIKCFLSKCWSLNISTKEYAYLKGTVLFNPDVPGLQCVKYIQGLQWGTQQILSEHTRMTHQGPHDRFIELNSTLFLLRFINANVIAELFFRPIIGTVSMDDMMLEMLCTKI
# SF1 mutant ctr: nonselective inhibitor or artifact in SF-1 mutant DAX1 counter-screen; 2,400 tested, 78% active; shares compounds with DAX1 inh-2; HEK293 StAR-luciferase, SF-1 AF2 mutant, luminescence; inhibition, % at 6.8 µM;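 active = inhibition above the mean of all tested compounds plus 3 SD, cut at about 3% in these data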;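 note: 0% = DAX-1 transfected cells with DMSO and 100% = cells without DAX-1 with DMSO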
# LXR ag: counter-screen for hcDAF-12 agonists: agonists of human LXR-beta | shares compounds with hcDAF-12 act | HEK293 Gal4-LXR tk-luc reporter, luminescence, 24 h; normalized: DMSO 0%, positive control 100% | activation, % at 6.8 µM | 3,400 tested, under 10 active | AID 743027;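 active = mean percent activation of the reporter above a cutoff set as the average over tested compounds plus their standard deviation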
# hcDAF12 conf: confirmation of H. contortus DAF-12 agonists | shares compounds with hcDAF-12 act | HEK293 hcDAF-12 lit1-tk-luc reporter, luminescence; % of Δ7-dafachronic acid response | activation, % at 6.8 µM | 3,400 tested, 61% active | AID 743032;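 active = mean activation across triplicate tests above the threshold derived from the earlier primary screen, cut at about 5.5% in these data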;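 note: 0% = DMSO only wells and 100% = 3 µM Δ7-dafachronic acid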
# The depositor's hits bear a star; nt = no result shown.
SMILES,DAX1 inh-1,hgDAF12 agonist,DAX1 inh-2,hcDAF-12 act,ssDAF12 agonist,GAA850 FXN act,DAX1 inh confirm,SF1 mutant ctr,LXR ag,hcDAF12 conf
COc1ccc(-c2nc(-c3ccccn3)no2)cc1,-6.6,-19.8,-2.2,-7.8,-3.5,-13.0,nt,nt,nt,nt
CNc1cc(-c2ccc(CC#N)cc2)ncn1,nt,8.3,4.5*,3.0,-0.7,5.7,6.8*,5.5*,nt,nt
COc1ccc(-n2cnc3ccccc32)cc1,1.5,3.4,0.2,0.9,-0.7,-1.5,nt,nt,nt,nt
Nc1ccccc1-n1nc2ccc3ccccc3c2n1,4.6*,19.7*,9.6*,18.1*,3.1*,5.0,14.9*,8.5*,2.6,23.1*
N/C(=N\OC(=O)c1ccc(Br)o1)c1ccccn1,1.1,10.3,9.4*,8.3*,0.7,3.6,14.6*,6.2*,0.8,2.6
Cn1cc(Cl)c(C(=O)Nc2nc3ccccc3s2)n1,0.2,19.0*,7.0*,20.9*,3.3*,-0.3,14.3*,7.3*,1.7,17.9*
COc1cccc(NC(=O)C2(C)CCN2C(=O)Cc2ccc(-c3ccccc3)cc2)c1 (configuration not stated),nt,-3.3,-0.8,-2.6,-1.8,-2.6,nt,nt,nt,nt
CC(C)(C)c1ccc(/C=N/NC(=O)c2ccccn2)cc1,-1.5,13.0*,11.5*,7.2*,0.2,0.1,13.8*,6.2*,1.9,9.5*
CC1OC(Nc2ccc(N=Nc3ccccc3)cc2)C(O)C(O)C1O (configuration not stated),-1.0,-1.9,0.0,2.6,-1.3,-0.6,nt,nt,nt,nt
Cc1cc(N/C=C/C(=O)c2cccs2)ccc1F,6.5*,23.8*,5.2*,10.2*,2.1*,6.0,17.5*,9.5*,1.6,15.8*
CC(=O)Nc1ccc(-c2ccnc3c2CC(C(=O)NCc2ccccc2)O3)cc1 (configuration not stated),nt,-6.2,4.5*,0.8,0.0,-1.9,9.6*,-7.1,nt,nt
Cc1ccc(OCCNC(=O)c2ccc(COc3ccccc3)o2)cc1,1.2,0.0,2.0,-2.2,-0.4,1.3,nt,nt,nt,nt
c1ccc(Nc2nnc(-c3ccc4c(c3)OCO4)o2)cc1,nt,9.3,5.1*,7.7*,1.2*,nt,6.6*,0.7,0.8,2.7
CC(=O)Nc1ccc(NC(=O)CSc2nnc(NC(=O)c3cccc(F)c3)s2)cc1,-0.6,8.8,7.5*,11.6*,1.1*,5.4,4.6*,4.6*,0.2,3.6
Cc1ccc2nc(-c3ccc(NC(=O)C4CCCO4)cc3)[nH]c2c1 (configuration not stated),-1.4,9.2,7.3*,7.7*,0.5,-1.3,12.1*,6.2*,1.7,5.2
Cc1ccc(C)c(OCc2cc(C(=O)N3CC[C@@H]4CCCC[C@H]4C3)no2)c1,0.8,8.6,5.5*,6.5*,0.5,3.9,1.9,3.3*,nt,nt
O=C(/C=C(\Nc1ccc(Br)c(F)c1)c1ccccc1)c1ccccc1,nt,5.2,-0.2,0.5,-1.0,nt,nt,nt,nt,nt
Fc1ccc2nc3[nH]c4ccccc4c3nc2c1,2.6,12.3*,4.8*,9.0*,0.9,5.5,14.5*,8.5*,1.7,11.1*
COc1cc2cc(C(=O)NC(C)c3cccc4ccccc34)c(N)nc2cc1OC (configuration not stated),nt,1.9,5.1*,-2.9,-1.4,nt,2.3,-1.1,nt,nt
O=C(c1c(Cl)nc2sccn12)N(C(=O)c1c(Cl)nc2sccn12)c1ccc(Cl)cn1,1.9,8.5,5.4*,7.9*,1.2*,4.1,10.9*,3.0*,1.2,11.0*
Cc1cccc(Nc2ncnc3c2cnn3C)c1,-0.5,0.9,-0.1,-2.2,-1.5,4.0,nt,nt,nt,nt
Cc1cccc(C)c1NC(=O)C1(C)CN(S(C)(=O)=O)CC(=O)N1CCc1c[nH]c2ccccc12 (configuration not stated),nt,2.8,1.1,2.0,-0.6,nt,nt,nt,nt,nt
C/C(=N\NC(=O)c1ccccc1O)c1ccc(NC(=O)c2ccccc2)cc1,0.0,11.6*,6.0*,7.4*,-0.3,3.5,2.8,2.3,-0.1,2.2
FC(F)(F)c1cnc(-c2cnc3c(-c4ccc(Cl)cc4)cnn3c2)c(Cl)c1,1.6,1.6,-0.3,-0.3,-1.6,-0.8,nt,nt,nt,nt
Cc1cnc(NC(=O)c2sc3ccccc3c2Cl)s1,1.8,30.2*,5.4*,17.2*,3.1*,6.8,6.4*,2.3,1.6,16.8*
SMILES,DAX1 inh-1,hgDAF12 agonist,DAX1 inh-2,hcDAF-12 act,ssDAF12 agonist,GAA850 FXN act,DAX1 inh confirm,SF1 mutant ctr,LXR ag,hcDAF12 conf
Cc1cccc(CCNC(=O)c2cccc(N3CCCC3=O)c2)c1,0.6,11.3*,7.3*,7.4*,-0.1,5.8,9.5*,4.0*,0.9,7.2*
COC(=O)c1c(-c2cccnc2)csc1NC(=O)c1ccc2c(c1)OCO2,0.8,6.2,8.2*,3.0,-0.2,6.4,12.1*,6.8*,nt,nt
O=C1NC(c2ccc3c(c2)OCO3)c2c(-c3ccccc3)n[nH]c21 (configuration not stated),nt,-4.1,0.1,-0.7,-1.4,nt,nt,nt,nt,nt
CCCCNC(=O)NCCCN1CCN(c2ccc(F)cc2)CC1,nt,-2.7,0.2,-1.2,-1.7,nt,nt,nt,nt,nt
O=C(N/N=C/c1ccccc1Cl)c1n[nH]c2c1CCCC2,-0.7,16.5*,5.1*,6.6*,0.7,1.4,1.1,-2.4,0.7,3.9
COc1ccc2c(c1)[C@@]1(NCCc3c1[nH]c1ccc(OC)cc31)C(=O)N2C,nt,-2.0,1.6,2.3,-0.2,nt,nt,nt,nt,nt
N/C(=N\OC(=O)c1ccccc1Cl)c1ccccc1,2.5,18.3*,6.1*,16.6*,3.3*,0.5,19.5*,11.2*,2.8,26.1*
O=C(Nc1ccccc1)C1CCN(C(=O)c2ccc([N+](=O)[O-])cc2)CC1,-1.4,-0.1,-0.2,-1.3,-1.3,0.8,nt,nt,nt,nt
COc1ccc(C(=O)/C=C2\Sc3ccccc3N2C)cc1,nt,28.4*,5.7*,18.9*,5.9*,5.9,16.1*,9.8*,2.2,18.3*
CCOc1ccc(CCN2C(=O)C(=O)N([C@@H](CC(C)C)CN3CCC[C@@H]3CN3C(=O)C(=O)NC[C@@H]3Cc3ccccc3)C[C@@H]2Cc2ccc(O)cc2)cc1,0.0,0.2,-0.8,-0.1,-0.6,0.7,nt,nt,nt,nt
COc1ccc(S(=O)(=O)N(C)C[C@@H]2Oc3c(NC(=O)Nc4cccc5ccccc45)cccc3C(=O)N([C@@H](C)CO)C[C@H]2C)cc1,nt,-2.3,nt,-2.9,-1.5,nt,nt,nt,nt,nt
CCCc1nc2ccc(C)cn2c1Cc1ccccc1,nt,6.7,4.6*,7.2*,1.3*,nt,2.4,3.8*,0.4,7.3*
CC(C)c1nnc(NC(=O)CCCCCN2C(=O)C3C4C=CC(C4)C3C2=O)s1 (configuration not stated),-0.7,4.9,-0.1,-2.1,-1.2,-1.7,nt,nt,nt,nt

# Assay outcomes: PubChem BioAssay, The Scripps Research Institute Molecular Screening Center
